Sampled rows, rich in hits. Any-hit rate of the full collection: about 7.4%.
MITF inhib: blocks MITF activity | TRPM1 promoter luciferase, luminescence, 24 h | inhibition, % (no concentration beside the values) | 0.28% of 37,000 active | AID 2240; in the data active = inhibition above about 85%; inconclusive = no clear call, values can overlap the other calls; inactive = below about 68%;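 note: human melanocyte line stably carrying TRPM1 promoter luciferase reporter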
PD-1 reversal: reversal of PD-1 mediated T-cell inhibition. primary human CD4 T cells, PD-L1 beads, CellTiter-Glo 96 h. activation, % (concentration not given with the values). 29,000 tested, under 10 active. AID 2316; call rule not given here;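 note: 0% = median vehicle wells and 100% = positive control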
YB-1 expression: YB-1 expression inhibition. U2OS, qRT-PCR YB-1 vs CDIP delta delta Cp, 16 h; stronger effect = higher value; zero = DMSO, each unit about twofold. delta delta Cp (YB-1 minus CDIP) (test concentration not listed). 0.37% of 30,000 active. AID 434959;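 active = delta delta Cp rounded down to an integer at or above 3, about 3 SD of DMSO wells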;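 note: higher means less YB-1 transcript or more CDIP transcript relative to DMSO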
Hedgehog inh: Sonic Hedgehog pathway inhibition; Shh-LIGHT2 Gli-luciferase reporter, 30 h; inhibition, % (test concentration not listed); 2.1% of 22,000 active; AID 2313;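 active = mean inhibition across valid replicates above about 65%, limit read from the data; inconclusive = mean under the limit, yet half or more replicates past it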;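 note: pathway switched on by Shh-conditioned medium diluted 1 in 25 in low serum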
NOMO-1 viab: STK33 inhibitor candidate reducing NOMO-1 cell viability | NOMO-1 AML viability, CellTiter-Glo luminescence, 72 h | inhibition, % (no concentration beside the values) | 7.5% of 37,000 active | AID 2330; in the data active = inhibition above about 80%; inconclusive = no clear call, values can overlap the other calls
* = called active by the depositor.

Screening CCN(CC)CC(O)Cn1c2c(c3ccccc31)CCCC2=O (centres undefined) returned MITF inhib -27, PD-1 reversal 3 and NOMO-1 viab 21.
Screening C[C@@H]1CN([C@@H](C)CO)C(=O)c2cccc(NC(=O)CCCCCC(=O)Nc3ccccc3N)c2O[C@H]1CN(C)CC1CC1 returned MITF inhib 13, PD-1 reversal 0, YB-1 expression 0.087 and NOMO-1 viab 128*.
CCCCCCCCCC/C=C\CCCCCCCc1cccc(O)c1C(=O)O was read as MITF inhib 81, PD-1 reversal -7, YB-1 expression -0.068, Hedgehog inh 103* and NOMO-1 viab 119*.
For C[C@@H]1CN([C@H](C)CO)C(=O)c2cccc(NC(=O)CCCCCC(=O)Nc3ccccc3N)c2O[C@@H]1CN(C)CC1CC1 the results were MITF inhib -14, PD-1 reversal 2, YB-1 expression -0.0057 and NOMO-1 viab 46.
`C[C@H]1CN([C@@H](C)CO)C(=O)Cc2cc(NS(=O)(=O)c3ccc(Cl)cc3)ccc2O[C@H]1CN(C)Cc1ccc(Cl)c(Cl)c1` gave MITF inhib 5, PD-1 reversal 1, YB-1 expression 0.37, Hedgehog inh 41 and NOMO-1 viab 97*.
For C[C@H]1CN([C@@H](C)CO)C(=O)c2cccc(NC(=O)Nc3ccc(C(F)(F)F)cc3)c2O[C@H]1CN(C)C(=O)Nc1ccccc1 the results were MITF inhib 17, PD-1 reversal -8, YB-1 expression 0.26, Hedgehog inh -15 and NOMO-1 viab 103*.
For CC1(C)CC[C@]2(C(=O)O[C@@H]3O[C@H](CO)[C@@H](O)[C@H](O)[C@H]3O)CC[C@]3(C)C(=CCC4[C@@]5(C)CC[C@H](O[C@@H]6O[C@H](C(=O)O)[C@@H](O)[C@H](O)[C@H]6O)C(C)(C)C5CC[C@]43C)C2C1 (some centres undefined) the results were MITF inhib 20, PD-1 reversal 0, YB-1 expression 1.3, Hedgehog inh 38 and NOMO-1 viab 115*.
`Cc1ccc([N+](=O)[O-])cc1N(CC(=O)Nc1cccc(F)c1)S(C)(=O)=O` gave MITF inhib 0 and NOMO-1 viab 40.
Screening C[C@H](CO)N1C[C@H](C)[C@H](CN(C)S(=O)(=O)c2ccc(Cl)cc2)Oc2c(NC(=O)C3CC3)cccc2C1=O returned MITF inhib 6, PD-1 reversal -3, YB-1 expression 0.13, Hedgehog inh 98* and NOMO-1 viab 7.
`C[C@@H]1CN([C@@H](C)CO)C(=O)c2cccc(NC(=O)CCCCCC(=O)Nc3ccccc3N)c2O[C@@H]1CN(C)Cc1ccc2c(c1)OCO2` gave MITF inhib 17, PD-1 reversal -1, YB-1 expression 0.0043 and NOMO-1 viab inconclusive.
For C[C@@H]1CN([C@@H](C)CO)C(=O)c2cc(NS(=O)(=O)c3ccc(F)cc3)ccc2O[C@H]1CN(C)Cc1ccc(Cl)c(Cl)c1 the results were MITF inhib 24, PD-1 reversal -2, YB-1 expression -0.15 and NOMO-1 viab inconclusive.
For COc1cccc(S(=O)(=O)NCc2ccc(C(=O)Nc3ccc(Cl)cc3)cc2)c1 the results were MITF inhib 42, PD-1 reversal -1 and NOMO-1 viab 17.
Cc1cc(OCC(=O)Nc2ccccc2C(N)=O)c(C(C)C)cc1Br was read as MITF inhib 49, PD-1 reversal -6 and NOMO-1 viab inconclusive.
`COC(=O)c1c(C)oc2ccc(N(C(=O)Oc3ccccc3)S(=O)(=O)c3ccc(C)cc3)cc12` gave MITF inhib -6, PD-1 reversal 1, YB-1 expression 0.24 and NOMO-1 viab 42.
`CNC[C@H]1Oc2c(NS(C)(=O)=O)cccc2C(=O)N([C@H](C)CO)C[C@@H]1C` gave MITF inhib -7, PD-1 reversal 2, YB-1 expression 0.47, Hedgehog inh inconclusive and NOMO-1 viab 22.
Cn1cnnc1S/C=C/C(=O)c1ccc(Cl)cc1 was read as MITF inhib 77, PD-1 reversal -4, YB-1 expression 0.78, Hedgehog inh 8 and NOMO-1 viab 116*.
For C[C@@H]1CN([C@@H](C)CO)C(=O)c2cccc(NC(=O)Nc3ccc4c(c3)OCO4)c2O[C@H]1CN(C)S(=O)(=O)c1ccc(F)cc1 the results were MITF inhib 2, YB-1 expression 0.26, Hedgehog inh 1 and NOMO-1 viab 24.
For CC(C)(C)C(=O)CC(Nc1ccccc1)c1ccc(Cl)cc1 (centres undefined) the results were MITF inhib -7, PD-1 reversal 2, YB-1 expression 0.19 and NOMO-1 viab -15.
`C[C@H](CO)N1C[C@H](C)[C@H](CN(C)C(=O)NC2CCCCC2)Oc2c(NC(=O)Nc3cccc4ccccc34)cccc2C1=O` gave MITF inhib 49, PD-1 reversal -6, YB-1 expression 0.15, Hedgehog inh -46 and NOMO-1 viab 97*.
For C[C@H]1CN([C@@H](C)CO)C(=O)c2cc(NS(=O)(=O)c3ccc(F)cc3)ccc2O[C@@H]1CN(C)Cc1ccc(-c2ccccc2)cc1 the results were MITF inhib 2, PD-1 reversal 0, YB-1 expression -0.18, Hedgehog inh 28 and NOMO-1 viab 100*.
For C[C@@H]1CN([C@H](C)CO)C(=O)c2cc(NS(=O)(=O)c3cccs3)ccc2O[C@H]1CN(C)C(=O)Nc1ccc2c(c1)OCO2 the results were MITF inhib 6, PD-1 reversal -1, YB-1 expression 0.38 and NOMO-1 viab -13.
C[C@H]1CN([C@@H](C)CO)C(=O)Cc2cc(NC(=O)NC3CCCCC3)ccc2O[C@H]1CN(C)C(=O)Nc1cccc2ccccc12 was read as MITF inhib -1, PD-1 reversal 0, YB-1 expression 0.14 and NOMO-1 viab 6.
COc1ccc(CN(C)C[C@@H]2Oc3c(NC(=O)Nc4ccc(OC)cc4)cccc3C(=O)N([C@@H](C)CO)C[C@H]2C)cc1 was read as MITF inhib 57, PD-1 reversal -7, YB-1 expression 0.07, Hedgehog inh -5 and NOMO-1 viab 93*.
Cc1ccc(-n2c(=O)c3c4c(sc3n3c(SCC(=O)c5ccc(F)cc5)nnc23)CCCC4)cc1 was read as MITF inhib -3 and NOMO-1 viab 96*.
COc1ccc(S(=O)(=O)Nc2cccc3c2O[C@@H](CN(C)Cc2ccc(C(=O)Nc4ccccc4N)cc2)[C@@H](C)CN([C@H](C)CO)C3=O)cc1 was read as MITF inhib 34, PD-1 reversal 2, YB-1 expression -0.18 and NOMO-1 viab 110*.
COC(=O)c1ccccc1NC(=O)CSc1n[nH]c(-c2ccccc2)n1 was read as MITF inhib 31, PD-1 reversal 2 and NOMO-1 viab 33.
`COc1cc(OC)c(C2=NOC(C(=O)NCc3ccco3)C2)cc1Cl` (centres undefined) gave MITF inhib 15, PD-1 reversal 1 and NOMO-1 viab 129*.
Screening COc1ccc(S(=O)(=O)N(C)C[C@H]2OCCCC[C@@H](C)Oc3ccc(NS(=O)(=O)c4ccc(Cl)cc4)cc3C(=O)N([C@H](C)CO)C[C@@H]2C)cc1 returned MITF inhib 24, YB-1 expression -0.23, Hedgehog inh 35 and NOMO-1 viab 65.

Screening data: PubChem BioAssay, Broad Institute
